Active and inactive are the calls of the source.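 Rule for the calls, unless noted: active = compounds lowering colon cancer cell viability after pretreatment blocking the GSK3B kinase; inactive = the rest.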

Assay [1] in a line: Wnt pathway potentiators raising nuclear beta-catenin – imaging, WNT3A-conditioned medium, mouse C2C12, NPC library, primary screen (AID 1117326; in the data active = nuclear beta-catenin stimulation mostly above about 4.2%, no sharp cut-off; inactive = mostly below about 10%; note: reference of the scale not given here). Particulars: stronger effect = higher value.
Assay [2] can be described thus: stimulators of insulin release from INS-1E, primary screen, cell-based, 5 mM glucose, NPC library (AID 1117329;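 active = compound raises insulin release from rat beta cells at 5 mM glucose, no numeric limit stated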; note: reference of the scale not given here). Particulars: rat INS-1E insulin secretion, at 10 µM, stronger effect = higher value.
Assay [3] is described as follows: growth inhibition of GSK3B-pretreated HCT116 cells – cell-based, CellTiter-Glo, 0.2 to 20 µM (AID 1117336). Particulars: HCT116 viability after GSK3B inhibitor, at 20 µM, stronger effect = higher value. For orientation: In ATP-based viability assays light output follows the ATP content of the culture.
Assay [4] is described as follows: inhibition of endothelial tube formation, primary screen, imaging, VEGF stimulated, CD31 staining, tube area, NPC library (AID 1117340;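 active = compound that reduces growth-factor-driven endothelial tube area in a mixed cell culture, no cutoff stated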). To be noted: VEGF-stimulated ADSC/ECFC co-culture, at 10 µM, stronger effect = higher value.
A short description of assay [5]: GLP1 release stimulators, primary, NCI-H716, NPC library (AID 1117341;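 active = compound raises GLP1 secretion from the human gut endocrine cells, with no numeric limit stated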; note: reference of the scale not given here). To be noted: NCI-H716 cells, at 10 µM, stronger effect = higher value.
The nature of assay [6]: HCT116 colon cancer cell growth inhibition, primary screen, CellTiter-Glo luminescence, NPC library (AID 1117342;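 active = compounds that lower survival of HCT116 colon cancer cells in the luminescence readout, no numeric limit stated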). Particulars: at 20 µM (top of the series).
The nature of assay [7]: reduced SW480 viability measured with CellTiter-Glo, NPC library, primary (AID 1117343;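 active = compounds that lower viability of the colon cancer cells in the luminescence readout, with no numeric limit stated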). To be noted: CellTiter-Glo luminescence; at 20 µM (top of the series).
Assay [8] can be described thus: NPC library primary testing for decreased DLD-1 cell viability via CellTiter-Glo (AID 1117346;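 active = compounds that lower survival of DLD-1 colon cancer cells in the luminescence readout, no cutoff given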). To be noted: DLD-1 viability, CellTiter-Glo luminescence; at 20 µM (top of the series).

Consider `Cc1ncc(COP(=O)(O)O)c(C=O)c1O`, for which the nuclear beta-catenin stimulation in assay [1] (at 10 µM) was -1.1% (inactive); in assay [1] (stimulation, at 2 µM), -0.2%. Moreover, in assay [2], the insulin secretion stimulation is -0.8% (inactive). In addition, in assay [3], the viability decrease is 9.5% (inactive). In addition, in assay [4], the tube area decrease is -0.4% (inactive). Besides, the GLP1 secretion stimulation in assay [5] was -1.1% (inactive). In assay [6], the inhibition of viability is 4.63% (inactive). The viability decrease (inhibition) in assay [7] was -1.4% (inactive); in assay [8], 3.4% (inactive).
Regarding `O=C(Nc1ccc(Cl)cc1)Nc1ccc(Cl)c(Cl)c1`, the nuclear beta-catenin stimulation in assay [1] (at 10 µM) was 35.1% (inactive); in assay [1] (stimulation, at 2 µM), 0.3%. Besides, the insulin secretion stimulation in assay [2] is -3.4% (inactive). The viability decrease in assay [3] was 92.2% (active). Besides, the tube area decrease in assay [4] is 103% (active). Also, the GLP1 secretion stimulation in assay [5] was -3.2% (inactive). Besides, the inhibition of viability in assay [6] was 84.6% (active). Further, the figures for the viability decrease (inhibition) in assay [7] and in assay [8] were 116% (active) and 94.1% (active), respectively.
For `c1ccc2[nH]ccc2c1`, the nuclear beta-catenin stimulation was 0.4% (inactive) in assay [1] (at 10 µM) and 3% in assay [1] (stimulation, at 2 µM). Moreover, the insulin secretion stimulation in assay [2] was -2.8% (inactive). Moreover, the viability decrease in assay [3] is -4.45% (inactive). The tube area decrease in assay [4] is 10.7% (inactive). Further, the GLP1 secretion stimulation in assay [5] was 1.9% (inactive). Further, in assay [6], the inhibition of viability is -34.9% (inactive). Moreover, the results for the viability decrease (inhibition) in assay [7] and in assay [8] were 23.7% (inactive) and 6.25% (inactive), respectively.
For `CCCCCCCCCCCC(=O)[O][Sn]([CH2]CCC)([CH2]CCC)[O]C(=O)CCCCCCCCCCC`, the nuclear beta-catenin stimulation is 75.9% (active) in assay [1] (at 10 µM) and 7.2% in assay [1] (stimulation, at 2 µM). The insulin secretion stimulation in assay [2] is 0% (inactive). In addition, in assay [3], the viability decrease was -72% (inactive). Moreover, in assay [4], the tube area decrease was 94.7% (active). The GLP1 secretion stimulation in assay [5] is 49% (active). Further, the inhibition of viability in assay [6] was 5.07% (inactive). The viability decrease (inhibition) in assay [7] was 133% (active); in assay [8] it was 101% (active).
Consider `Oc1cn2c(n1)Nc1ccc(Cl)c(Cl)c1C2`, for which the nuclear beta-catenin stimulation is 0.1% (inactive) in assay [1] (at 10 µM) and 2.5% in assay [1] (stimulation, at 2 µM). Further, the insulin secretion stimulation in assay [2] was 0.6% (inactive). The viability decrease in assay [3] is -54.9% (inactive). In addition, the tube area decrease in assay [4] was 40.1% (active). Besides, the GLP1 secretion stimulation in assay [5] was 4.1% (inactive). Moreover, the inhibition of viability in assay [6] was -2.2% (inactive). The figures for the viability decrease (inhibition) in assay [7] and in assay [8] were -21.9% (inactive) and -16.9% (inactive), respectively.
Turning to `CC[N+]1(CC)CCC(=C(c2ccccc2)c2ccccc2)C1C` (stereo not given), the nuclear beta-catenin stimulation in assay [1] (at 10 µM) was -1.3% (inactive); in assay [1] (stimulation, at 2 µM) it was -2.2%. The insulin secretion stimulation in assay [2] was 1.7% (inactive). The viability decrease in assay [3] is -4.6% (inactive). In addition, the tube area decrease in assay [4] is -9.4% (inactive). Moreover, the GLP1 secretion stimulation in assay [5] is 3.8% (inactive). For the same compound, in assay [6], the inhibition of viability was 22.7% (inactive). Also, the viability decrease (inhibition) in assay [7] was 1.6% (inactive); in assay [8], 34.6% (inactive).
Take `NCC(=O)O`: the nuclear beta-catenin stimulation is 2.3% (inactive) in assay [1] (at 10 µM) and 4% in assay [1] (stimulation, at 2 µM). Also, in assay [2], the insulin secretion stimulation was -2.4% (inactive). Further, the viability decrease in assay [3] was 1.6% (inactive). Moreover, the tube area decrease in assay [4] is -10.9% (inactive). Moreover, the GLP1 secretion stimulation in assay [5] is 1.3% (inactive). In addition, the inhibition of viability in assay [6] is -28% (inactive). The results for the viability decrease (inhibition) in assay [7] and in assay [8] were -6.3% (inactive) and 7.4% (inactive), respectively.
With `CCC(=C(CC)c1ccc(OP(=O)(O)O)cc1)c1ccc(OP(=O)(O)O)cc1`, the nuclear beta-catenin stimulation in assay [1] (at 10 µM) was -1.3% (inactive); in assay [1] (stimulation, at 2 µM), 1.7%. Besides, the insulin secretion stimulation in assay [2] is -1.8% (inactive). In addition, the viability decrease in assay [3] was -26.4% (inactive). Moreover, the tube area decrease in assay [4] is 3.7% (inactive). Moreover, the GLP1 secretion stimulation in assay [5] was -1.8% (inactive). Further, the inhibition of viability in assay [6] is -0.4% (inactive). The viability decrease (inhibition) is -2.6% (inactive) in assay [7] and 10.2% (inactive) in assay [8].
In the case of `Nc1cc(C(F)(F)F)ccc1S`, the nuclear beta-catenin stimulation in assay [1] (at 10 µM) was 0% (inactive); in assay [1] (stimulation, at 2 µM), -0.9%. For the same compound, the insulin secretion stimulation in assay [2] is 4.4% (inactive). Also, in assay [3], the viability decrease was 2.3% (inactive). Also, the tube area decrease in assay [4] was 44.8% (active). In addition, the GLP1 secretion stimulation in assay [5] was 20.5% (active). Also, in assay [6], the inhibition of viability was 16.7% (inactive). Moreover, the viability decrease (inhibition) is -4.3% (inactive) in assay [7] and 20.8% (inactive) in assay [8].
Turning to `O=C(N/N=C/c1ccccc1O)c1ccncc1`, the nuclear beta-catenin stimulation in assay [1] (at 10 µM) is 32.2% (inactive); in assay [1] (stimulation, at 2 µM) it was 11.1%. Further, in assay [2], the insulin secretion stimulation is -1.6% (inactive). Further, the viability decrease in assay [3] was 94.3% (active). In addition, the tube area decrease in assay [4] was 86.7% (active). Moreover, the GLP1 secretion stimulation in assay [5] is 2.1% (inactive). The inhibition of viability in assay [6] was 88.7% (active). The viability decrease (inhibition) was 106% (active) in assay [7] and 57.8% (active) in assay [8].
Consider `CC(=O)Oc1ccc(C2(c3ccc(OC(C)=O)cc3)Oc3ccccc3NC2=O)cc1`, for which the nuclear beta-catenin stimulation is 54.6% (active) in assay [1] (at 10 µM) and 9.3% in assay [1] (stimulation, at 2 µM). The insulin secretion stimulation in assay [2] is 19.9% (inactive). Further, the viability decrease in assay [3] was 91.8% (active). In addition, the tube area decrease in assay [4] is 106% (active). Besides, the GLP1 secretion stimulation in assay [5] was 1.6% (inactive). Further, the inhibition of viability in assay [6] was 83.3% (active). In addition, the viability decrease (inhibition) is 60.2% (active) in assay [7] and 52.2% (active) in assay [8].
For `COc1cc(C(=O)OC(COCCC(C)C)CN2CCOCC2)cc(OC)c1OC` (stereo not given), the nuclear beta-catenin stimulation in assay [1] (at 10 µM) was 0.4% (inactive); in assay [1] (stimulation, at 2 µM), 2.6%. Moreover, the insulin secretion stimulation in assay [2] is 1.9% (inactive). In assay [3], the viability decrease was -9.2% (inactive). Also, the tube area decrease in assay [4] was 0.7% (inactive). Moreover, the GLP1 secretion stimulation in assay [5] is 13.1% (inactive). Moreover, the inhibition of viability in assay [6] was 18.4% (inactive). Further, the viability decrease (inhibition) is 39.2% (inactive) in assay [7] and 2.2% (inactive) in assay [8].
As for `CN1N=C(C(N)=O)CCC1=O`, the nuclear beta-catenin stimulation in assay [1] (at 10 µM) was 1.1% (inactive); in assay [1] (stimulation, at 2 µM), 1.9%. For the same compound, the insulin secretion stimulation in assay [2] was 1.05% (inactive). Moreover, the viability decrease in assay [3] was 3.8% (inactive). Further, the tube area decrease in assay [4] was 1.5% (inactive). The GLP1 secretion stimulation in assay [5] was 2.5% (inactive). In addition, the inhibition of viability in assay [6] is 15.3% (inactive). Moreover, the viability decrease (inhibition) is -11.3% (inactive) in assay [7] and 10.1% (inactive) in assay [8].
As for `CCCCNc1ccc(C(=O)OCCN(CC)CC)cc1`, the nuclear beta-catenin stimulation in assay [1] (at 10 µM) was 4% (inactive); in assay [1] (stimulation, at 2 µM), 1.7%. Besides, the insulin secretion stimulation in assay [2] was 7.25% (inactive). The viability decrease in assay [3] is 50.2% (active). The tube area decrease in assay [4] was 19.5% (inactive). In assay [5], the GLP1 secretion stimulation is 3.7% (inactive). Besides, the inhibition of viability in assay [6] was 81.8% (active). Moreover, the viability decrease (inhibition) in assay [7] was 60.6% (active); in assay [8] it was 88.7% (active).
For the compound `CCN1CCN(c2cc(-c3ccc(F)cc3)c3c(n2)CCCCCC3)CC1`, the nuclear beta-catenin stimulation in assay [1] (at 10 µM) was 0.2% (inactive); in assay [1] (stimulation, at 2 µM), -3.3%. For the same compound, the insulin secretion stimulation in assay [2] was 1.9% (inactive). Besides, the viability decrease in assay [3] was 104% (active). Further, the tube area decrease in assay [4] is 24% (inactive). For the same compound, the GLP1 secretion stimulation in assay [5] was 11.2% (inactive). For the same compound, the inhibition of viability in assay [6] is 113% (active). In addition, the viability decrease (inhibition) was 132% (active) in assay [7] and 102% (active) in assay [8].
